Test systems include HCT-15 colon; HT29 colon; SNB-19 CNS; U251 CNS; SK-MEL-5 melanoma; UACC-62 melanoma; LOX IMVI melanoma; SK-MEL-28 melanoma; SK-MEL-2 melanoma; EKVX NSCLC; SN12C renal; UO-31 renal; TK-10 renal; ACHN renal; CAKI-1 renal; CCRF-CEM leukemia; PC-3 prostate; MOLT-4 leukemia; A498 renal; SNB-75 CNS.
Common to all, as to test: NCI-60 one-dose screen, 48 h (100 = growth as untreated, 0 = no growth, -100 = all killed)
What all share (settings): 10 µM unless noted

Each structure is given as a SMILES string. About 83,000 compounds went through this panel and 20% of them were active in at least one assay; those are over-represented in the sample as a whole.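 Assay: single dose, 48 h. Readout: percent growth (0 = no net growth; negative = cell death). Active: <10.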 Unmarked numbers belong to inactive results. Calls of active or inactive are those of the source.

With `C[C@H](c1nc2ccc(N)cc2[nH]1)[C@H]1CC[C@H]2[C@@H]3CCC4=CC(=O)CC[C@]4(C)[C@H]3CC[C@]12C`, the growth in the assay with HCT-15 colon was 67.8%; in the assay on HT29 colon it was 51.8%; in the assay on SNB-19 CNS it was 90.9%; in the assay on U251 CNS, 70.7%; with SK-MEL-5 melanoma, 81.3%; with UACC-62 melanoma, 85%. Besides, the growth is 84.2% in the assay on LOX IMVI melanoma; 89.4% in the assay with SK-MEL-28 melanoma; 106% in the assay with SK-MEL-2 melanoma; 85.6% in the assay on EKVX NSCLC; 88.3% in the assay on SN12C renal; 65.4% with UO-31 renal. Besides, the growth is 109% in the assay with TK-10 renal, 96.9% with ACHN renal, 91.3% in the assay with CAKI-1 renal and 63.7% in the assay on CCRF-CEM leukemia.

With `NS(=O)(=O)c1ccc(Cn2c(SCC(=O)N/N=C/c3ccccc3O)nc3ccccc3c2=O)cc1`, the growth in the assay on HCT-15 colon was 75%; with HT29 colon, 86.3%; in the assay on SNB-19 CNS, 55.6%; in the assay on U251 CNS it was 43.1%; with PC-3 prostate, 67.9%; in the assay on SK-MEL-5 melanoma it was 58.1%. For the same compound, the growth in the assay on UACC-62 melanoma is 38.1%; in the assay on LOX IMVI melanoma, 16.1%; in the assay on SK-MEL-28 melanoma it was 57.7%; with SK-MEL-2 melanoma, 36.6%; in the assay on EKVX NSCLC, 60.1%; with SN12C renal, 56.2%. Also, the growth in the assay with UO-31 renal was 61%; with ACHN renal, 72.3%; in the assay on CAKI-1 renal it was 54.2%; in the assay with CCRF-CEM leukemia, 23.2%; with MOLT-4 leukemia it was 20.8%.

For the compound `O=C(NCCNc1nccc(-c2c(-c3cccc(F)c3)nc3sccn23)n1)c1ccc(Cl)cc1`, the growth is 40.1% in the assay with HCT-15 colon; 35.2% in the assay on HT29 colon; 71.9% in the assay with SNB-19 CNS; 66.1% in the assay on U251 CNS; 72.5% in the assay with PC-3 prostate; 33.6% with SK-MEL-5 melanoma. Besides, the growth is 14.7% in the assay on UACC-62 melanoma; 43.4% in the assay with LOX IMVI melanoma; 64.9% in the assay with SK-MEL-28 melanoma; 62.5% in the assay on SK-MEL-2 melanoma; 63.2% with EKVX NSCLC; 52.5% with SN12C renal. In addition, the growth is 75.4% with TK-10 renal; 34.2% in the assay with ACHN renal; 41.5% in the assay on CAKI-1 renal; 58.2% with CCRF-CEM leukemia; 65.7% in the assay with MOLT-4 leukemia.

`CCOC(=O)C1=C(CCl)NC(=O)NC1c1ccc2c(c1)OCO2` (configuration not stated): the growth in the assay with HCT-15 colon was 3.53% (active); in the assay with HT29 colon it was 6.92% (active); in the assay on SNB-19 CNS, 64.4%; in the assay with U251 CNS, 18.5%; with PC-3 prostate, 53.9%; in the assay on SK-MEL-5 melanoma, 9.17% (active). The growth with UACC-62 melanoma was 31.4%; in the assay on LOX IMVI melanoma it was 21%; in the assay on SK-MEL-28 melanoma it was 45.6%; with SK-MEL-2 melanoma, 69.5%; with EKVX NSCLC, 52.7%; in the assay on SN12C renal, 20.1%. Also, the growth with UO-31 renal is 56.9%; with TK-10 renal it was 57.3%; in the assay on ACHN renal, 31%; with CAKI-1 renal, 47%; in the assay on A498 renal, 98%; with CCRF-CEM leukemia it was 10.8%. The growth with MOLT-4 leukemia is 37.7%.

For the compound `Cc1cc2nc3c4ccc(Br)cc4n(CCN(C)C)c3nc2cc1C`, the growth is 1.66% (active) in the assay on HCT-15 colon; 5.01% (active) with HT29 colon; 23.5% in the assay with SNB-19 CNS; 15.1% in the assay with U251 CNS; 4.17% (active) with SK-MEL-5 melanoma; 13.1% with UACC-62 melanoma. For the same compound, the growth is -52.6% (active) with LOX IMVI melanoma; 42.4% with SK-MEL-28 melanoma; 8.78% (active) in the assay with SK-MEL-2 melanoma; 22.7% with EKVX NSCLC; 16.7% in the assay with SN12C renal; -30.3% (active) in the assay on UO-31 renal. Also, the growth in the assay on TK-10 renal was 22.2%; in the assay on ACHN renal it was -7.69% (active); with CAKI-1 renal it was 0.198% (active); in the assay with CCRF-CEM leukemia, 12.7%; in the assay with MOLT-4 leukemia, 3.31% (active).

Consider `Cn1cc(-c2nc(-c3c[nH]c4c(Cl)nccc34)cs2)c2cc(Br)ccc21`, for which the growth is 66.5% with HCT-15 colon; 94% in the assay with SNB-75 CNS; 97.6% with SNB-19 CNS; 77.9% in the assay on U251 CNS; 81.2% in the assay on PC-3 prostate; 88% with SK-MEL-5 melanoma. In addition, the growth in the assay on UACC-62 melanoma is 80.3%; with LOX IMVI melanoma, 73.4%; with SK-MEL-28 melanoma, 88.9%; in the assay with SK-MEL-2 melanoma, 87.6%; with EKVX NSCLC, 74.1%; with SN12C renal it was 88.9%. In addition, the growth in the assay with UO-31 renal was 84.5%; in the assay on TK-10 renal it was 86.3%; with ACHN renal, 76.5%; in the assay on CAKI-1 renal, 92.4%; in the assay on A498 renal, 72.3%; in the assay on CCRF-CEM leukemia, 74.4%.

As for `O=C1Nc2ccccc2/C1=C\c1c(-c2ccccc2)nc2ccccn12`, the growth was 29.3% with HCT-15 colon; 21.8% in the assay on HT29 colon; 55.8% in the assay with SNB-19 CNS; 62.9% in the assay on U251 CNS; 17.3% in the assay with SK-MEL-5 melanoma; 37.1% in the assay on LOX IMVI melanoma. Further, the growth with SK-MEL-28 melanoma was 58.6%; with SK-MEL-2 melanoma it was 52.5%; in the assay with EKVX NSCLC, 53.1%; in the assay with SN12C renal it was 46.1%; with UO-31 renal, 48.2%; with TK-10 renal, 84.4%. Also, the growth in the assay with ACHN renal is 40.9%; in the assay on CAKI-1 renal, 39.2%; in the assay on A498 renal, 28.6%; in the assay on CCRF-CEM leukemia, 37.9%; with MOLT-4 leukemia, 9.8% (active).

With `Cc1cc2nc3c4cc(C=O)ccc4n(CCN(C)C)c3nc2cc1C`, the growth in the assay on HCT-15 colon is 2.81% (active); in the assay on HT29 colon, 6.7% (active); in the assay on SNB-19 CNS, 28.1%; with U251 CNS it was 16.8%; in the assay with PC-3 prostate it was 15.5%; in the assay with SK-MEL-5 melanoma, 6.63% (active). For the same compound, the growth in the assay with UACC-62 melanoma was 21.5%; in the assay with LOX IMVI melanoma, -40.5% (active); with SK-MEL-28 melanoma, 37.1%; in the assay on SK-MEL-2 melanoma it was 11.7%; in the assay on EKVX NSCLC it was 25.4%; with SN12C renal, 20.5%. Further, the growth is -28.6% (active) in the assay with UO-31 renal; 23.2% in the assay with TK-10 renal; -15% (active) in the assay on ACHN renal; 3.46% (active) in the assay with CAKI-1 renal; 21.7% in the assay with CCRF-CEM leukemia; 9.19% (active) in the assay with MOLT-4 leukemia.

Regarding `CCOC(=O)Oc1c(OC)cc(C(=O)c2ccc(OC)c(OC(=O)CCl)c2OC)cc1OC`, the growth with HCT-15 colon is 16.6%; with HT29 colon, 35.9%; in the assay on SNB-19 CNS, 22.8%; with U251 CNS it was 19%; in the assay on PC-3 prostate it was 23%; in the assay with SK-MEL-5 melanoma, 34.9%. Besides, the growth in the assay with UACC-62 melanoma is 30.6%; in the assay with LOX IMVI melanoma it was 43.5%; with SK-MEL-28 melanoma, 47.4%; in the assay on SK-MEL-2 melanoma it was 8.91% (active); in the assay on EKVX NSCLC it was 70%; with SN12C renal, 42.4%. In addition, the growth in the assay with UO-31 renal was 46.6%; in the assay on TK-10 renal, 39.1%; with ACHN renal, 36%; with CAKI-1 renal, 30.3%; with CCRF-CEM leukemia, 15.9%; in the assay with MOLT-4 leukemia, 29.6%.
